High-throughput results from PubChem.
EPAC1 agonist: qHTS for Agonist of cAMP-regulated guanine nucleotide exchange factor 3 (EPAC1): primary screen. Rap guanine nucleotide exchange factor 3 (Homo sapiens), O95398. EPAC1 agonist qHTS, biochemical assay; response scale: 100% = response to 6.5 mM cAMP. Potency, µM (top dose mostly 154 µM), inactives show top-dose activation, actives largely listed as activators. hit rate 0.073% among 360,000. AID 720707, 2013; also: nearly all actives have a fitted effect of over 60% in size
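Compounds were pinned as a concentration titration into mixtures of EPAC1 (100 nM), BODIPY-GDP-loaded Rap1B (250 nM) and GDP (50 uM). After 5 min at room temperature, fluorescence was followed for 30 min; activity was scaled to 6.5 mM cAMP.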
USP1 inh: Inhibitors of USP1/UAF1: Primary Screen; Potency, µM (doses to about 57.1 µM), for inactives: at the highest dose activity change, negative = inhibition, actives largely listed as inhibitors; hit rate 0.23% among 390,000; recombinant USP1/UAF1, Ub-Rhodamine cleavage fluorescence; Ubiquitin carboxyl-terminal hydrolase 1 (Homo sapiens), O94782; AID 743255, 2014; also: % is scaled to controls: 0 for no effect and ±100 for the full control effect; nearly all actives have a fitted effect of over 60% in size
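Step one: compound is pinned into 1nM USP1/UAF1 in HEPES pH 7.8 buffer with TCEP. Step two: 15 min room-temperature incubation. Step three: Ub-Rho (150nM final) starts cleavage, tracked by fluorescence over six one-minute reads.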
ALOX12 inh: Primary qHTS assay for inhibitors of human arachidonate 12S-lipoxygenase (ALOX12): Round 2. Polyunsaturated fatty acid lipoxygenase ALOX12 (Homo sapiens), P18054. purified 12hLO, xylenol orange hydroperoxide absorbance. Potency, µM (top dose mostly 108 µM), inactives show at the top dose activity change, negative = inhibition, most hits filed as inhibitors. hit rate 1.1% among 580,000. AID 1671190, 2021; also: % is scaled to controls: 0 for no effect and ±100 for the full control effect
Target sequence (P18054 whole entry, looked up): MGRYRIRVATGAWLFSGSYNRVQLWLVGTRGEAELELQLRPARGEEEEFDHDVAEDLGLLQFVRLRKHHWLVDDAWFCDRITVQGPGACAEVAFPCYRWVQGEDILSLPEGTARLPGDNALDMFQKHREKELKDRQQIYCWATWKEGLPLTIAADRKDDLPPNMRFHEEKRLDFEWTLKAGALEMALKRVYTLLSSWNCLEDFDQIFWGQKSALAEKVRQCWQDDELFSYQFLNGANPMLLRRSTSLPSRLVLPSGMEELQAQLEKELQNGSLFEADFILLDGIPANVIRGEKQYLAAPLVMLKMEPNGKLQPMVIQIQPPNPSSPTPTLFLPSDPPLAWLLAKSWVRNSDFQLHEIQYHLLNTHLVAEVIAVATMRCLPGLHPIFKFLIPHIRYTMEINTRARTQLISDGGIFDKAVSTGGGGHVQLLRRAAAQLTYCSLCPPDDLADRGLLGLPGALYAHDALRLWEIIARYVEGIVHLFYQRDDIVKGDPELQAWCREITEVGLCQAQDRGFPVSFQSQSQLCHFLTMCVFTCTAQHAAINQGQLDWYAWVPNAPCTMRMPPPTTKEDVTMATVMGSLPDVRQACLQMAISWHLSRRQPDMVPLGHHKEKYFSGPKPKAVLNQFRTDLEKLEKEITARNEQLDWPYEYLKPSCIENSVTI
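Purified human 12hLO at 150 nM in 25 mM Hepes, 0.01% Triton X-100, pH 7.0, preincubated 15 min at room temperature with compound. Reaction started with 40 uM arachidonic acid, 30 min at room temperature. Hydroperoxide measured by Fe-xylenol orange, 573/405 nm absorbance ratio.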
EPAC2 agonist: qHTS for Agonist of cAMP-regulated guanine nucleotide exchange factor 4 (EPAC2): primary screen | Rap guanine nucleotide exchange factor 4 (Homo sapiens), Q8WZA2 | EPAC2 activation, biochemical qHTS; response scale: 100% = 6.5 mM cAMP response | Potency, µM (doses to about 154 µM), without a hit: at the highest dose activation, most hits filed as activators | hit rate 0.079% among 360,000; also: nearly all actives have a fitted effect of over 50% in size
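EPAC2 (100 nM) mixed with Rap1B loaded with BODIPY-GDP (250 nM) plus 50 uM unlabeled GDP; compounds pinned in, 5 min RT, then read every 5 min for 30 min (ex 480, em 540 nm). Normalized to cAMP control.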
EPAC1 antagonist: qHTS for Antagonist of cAMP-regulated guanine nucleotide exchange factor 3 (EPAC1): primary screen. Rap guanine nucleotide exchange factor 3 (Homo sapiens), O95398. Potency, µM (series often up to 115 µM), for the others: at the highest dose activity change, negative = inhibition, hits mostly inhibitors. EPAC1 GEF assay, Rap1b-BODIPY-GDP exchange fluorescence. hit rate 0.14% among 360,000;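 also: plate controls were vehicle for no effect and positive control for full effect; nearly all actives have a fitted effect of over 50% in size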
EPAC2 antag: qHTS for Antagonist of cAMP-regulated guanine nucleotide exchange factor 2 (EPAC2): primary screen | EPAC2 GEF exchange of Rap1B-BODIPY-GDP, fluorescence | Potency, µM (series often up to 114 µM), for inactives: top-dose activity, negative = inhibition, hits mostly inhibitors | hit rate 0.18% among 360,000 | AID 720708, 2013; also: % is scaled to controls: 0 for no effect and ±100 for the full control effect; nearly all actives have a fitted effect of over 45% in size
The depositor's hits bear a star; i = inactive; ? = inconclusive; · = not tested or not shown; ! = not confirmed by another sample; [ ] = dose if it differs, or a comment. In the library only some 1.3% were active in any assay of this set; here they are far more common. Calls follow the shape of the dose curve; as a rule, active = well fitted curve in the direction sought with a large enough effect; inconclusive = small, poorly fitted or top-dose-only effect, or another doubt; inactive = no such curve, though single readings can be large; an effect the other way counts as inactive or inconclusive. Potency is read from the fitted curve at half-maximal effect.

SMILES | EPAC1 agonist | USP1 inh | ALOX12 inh | EPAC2 agonist | EPAC1 antagonist | EPAC2 antag
COc1ccccc1-c1cncnc1-n1ccnc1 | · | · | 25.1µM* | · | · | ·
Oc1ccc(Cl)c2cccnc12 | 0.8% | 1.1% | 4.55µM*! | 9.4% | -6.0% | 1.8%
CC(C)n1c(-c2ccc(C(C)(C)C)cc2)n[nH]c1=S | 2.6% | -13.8% | 15.8µM* | -0.1% | 1.7% | 3.5%
Cc1ccc(N=Cc2sc(O)c3ccccc23)c(C)c1 | 5.1% | i | ? | 100µM* | -9.4% | 219.6%
O=C1NC(=Nc2ccccc2)S/C1=C\C=C\c1ccco1 | -1.5% | -19.4% | 50.1µM* | 0.3% | ? | 4.3%
CC(C)(C)C(=O)Nc1ccccc1N1CCN(C(=O)c2ccc(Cl)cc2)CC1 | 9.3% | -10.5% | 0.0% | 5.8% | 6.2% | -2.2%
O=C1CC(c2ccccc2)N(C(=O)CNC(=O)Nc2ccc3c(c2)OCCO3)CCCCCN1 (centres undefined) | · | · | -1.0% | · | · | ·
Cc1cccc(CNc2nc(-c3ccc4c(c3)OCO4)nc3ccccc23)c1 | · | · | 39.8µM* | · | · | ·
O=C(OCC(=O)N1CCCC1=O)c1cc(-c2ccco2)nc2ccccc12 | · | · | 5.62µM* | · | · | ·
O=S(=O)(Nc1ccc(-c2nnc3n2CCCCC3)cc1)c1ccc2c(c1)OCCCO2 | · | · | -24.6% | · | · | ·
C/C(=C\C(=O)c1ccc(C)o1)Nc1ccc(C(=O)O)cc1C | 3.8% | -12.5% | 25.1µM* | 1.2% | 2.9% | 8.2%
O=C(O)c1ccccc1NC(=S)NC(=O)c1cccc2ccccc12 | 8.9% | -11.5% | 20µM* | 5.2% | -13.9% | 1.7%
C/C(=N\Nc1ccc(Cl)c(C(=O)O)c1)c1ccc(Br)s1 | 0.3% | -20.6% | ? | -5.5% | -23.2% | -0.7%
CCCN1C(=O)C(NC(C)=O)c2ccccc21 (centres undefined) | -0.8% | -10.8% | ? | 3.8% | -4.9% | 2.3%
CC(=O)Nc1nc(-c2ccc3ccccc3c2)cs1 | -0.9% | -20.5% | 3.3% | 5.3% | -16.4% | 6.1%
Cn1cccc1CN1CCC2(CC1)COc1ccccc1C(=O)N2 | · | · | 56.2µM* | · | · | ·
O=C1C=CC(=O)N1N(c1ccccc1)c1ccccc1 | -2.4% | -3.1% | 35.5µM* | 13.6% | -5.4% | -0.5%
COc1ccc2oc(/C=C/N(C)C)c(C(=O)c3ccc(Cl)cc3)c2c1 | 3.8% | -24.7% | 7.08µM* | 7.0% | ? | -4.8%
N#C/C(=C/c1ccc(O)c(O)c1)C(=O)NCc1ccc(Cl)cc1 | 10.3% | -14.7% | 25.1µM* | 15.7% | ? | 0.3%
Cc1ccc(Nc2nc(-c3ccc(O)c(O)c3)cs2)nc1 | 15.5% | -14.0% | 22.4µM* | 21.7% | ? | -17.0%
O=C1C=CC(=O)c2c(O)c(N3CCN(CCOCCO)CC3)c(Br)c(O)c21 | -8.5% | 2µM* | ? | -7.3% | 44.7µM* | -13.9%
O=C1c2cccc3c(O)ccc(c23)C(=O)N1c1ccc(Cl)cc1 | 100µM* | 28.2µM* | ? | 112µM* | 252.4% | 220.2%
Cc1ccc2nc3sc(C(=O)N4CCN(c5cccc(C(F)(F)F)c5)CC4)cc3cc2c1 | · | · | 17.2% | · | · | ·
COc1ccccc1NCC(=O)c1ccc(Cl)cc1 | 8.4% | -31.1% | ? | 15.9% | -21.6% | -8.4%
CC(C)C/C(=N\NC(=O)C1CC1(c1ccccc1)c1ccccc1)c1ccccc1 (centres undefined) | · | · | 14.7% | · | · | ·
